Pf Dd2 growth = P. falciparum Dd2 growth inhibition. SYBR Green, 72 h; hits give low values. activity change, % at 10 µM. actives 2.3% (n = 94,000); in the data active means activity change below about -80%; inconclusive means no clear call, values can overlap the other calls
C diff HTS = inhibitors of Clostridium difficile growth; Clostridium difficile clinical isolate growth, OD600, 24 h; hits give low values; growth activity, negative = inhibition, % at 16 µg/mL (by protocol); actives 0.25% (n = 86,000);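 active means mean growth activity at or below -80% and every replicate also at or below -80%; inconclusive means mean at or below -80% but some replicate above -80%; inactive means mean growth activity above -80%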;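 further: 0% = DMSO wells and -100% = levofloxacin 16 µg/mL wells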
T cruzi growth-1 = T. cruzi proliferation inhibition | AID 624255 | T. cruzi beta-gal in NIH3T3, GalScreen luminescence, 90 h | inhibition, % at 8.34 µM | actives 5.9% (n = 77,000);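 active means mean inhibition above about 93%, with at least 55% of replicates each passing it, limit read from the data, passing the limit was not always enough; inconclusive means only one of those two conditions holds; inactive means neither condition holds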
T cruzi growth-2 = inhibitors of T. cruzi proliferation | AID 651739 | actives 72% (n = 5,600) | inhibition, % at 8.35 µM | T. cruzi beta-gal in NIH3T3, GalScreen luminescence, 90 h | shares compounds with T cruzi growth-1;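 active means mean replicate inhibition above about 95% and at least 55% of replicates individually reaching it, limit read from the data; inconclusive means only one of the two criteria is met; inactive means neither criterion is met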
T cruzi growth-3 = Trypanosoma cruzi proliferation inhibition. shares compounds with T cruzi growth-1. T. cruzi beta-gal in NIH3T3, GalScreen luminescence, 90 h. inhibition, % at 2.09 µM. actives 21% (n = 5,600). AID 651740;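 active means mean inhibition above about 95%, with at least 55% of replicates also reaching it, limit read from the data; inconclusive means meets just one of the two conditions; inactive means meets neither condition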;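 further: plate controls were neutral control median for no effect and positive control median for full effect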
NIH3T3 tox = cytotoxicity in mouse NIH/3T3 fibroblasts; shares compounds with T cruzi growth-1; NIH/3T3 viability, CellTiter-Glo ATP luminescence, 90 h; cytotoxicity (signal decrease), % at 8.35 µM; actives 14% (n = 5,600); AID 651742;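 active means mean signal decrease across replicates above about 35% based on untreated-well scatter, with enough replicates individually passing, limit read from the data; inconclusive means no rule stated though some were filed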;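 further: 0% = median of neutral control wells and 100% = median of positive control wells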
NIH3T3 tox 2 = cytotoxicity in mouse NIH/3T3 fibroblasts; shares compounds with T cruzi growth-1; NIH/3T3 viability, CellTiter-Glo ATP luminescence, 90 h; inhibition, % at 24.9 µM; actives 56% (n = 5,600); AID 651744;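 active means mean loss of cell viability signal at or above a set limit, and enough replicates individually reaching it; inconclusive means meets only the mean limit or only the replicate share; inactive means meets neither condition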;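 further: 0% = median of neutral control wells and 100% = median of positive control wells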
* marks the source's active call; other numbers are inactive results; ? = inconclusive; nt = no result given. Rows were chosen to be rich in hits. Some 6.7% of all compounds tested hit in one or more screens of this group.

SMILES	Pf Dd2 growth	C diff HTS	T cruzi growth-1	T cruzi growth-2	T cruzi growth-3	NIH3T3 tox	NIH3T3 tox 2
COc1cccc(NC(=O)N2C[C@H](O)COC[C@H]3O[C@H](CC(=O)NCc4ccccc4F)CC[C@@H]32)c1	30.7	-0.4	nt	nt	nt	nt	nt
C[C@H](CO)N1C[C@H](C)[C@@H](CN(C)Cc2cccc(C(=O)O)c2)Oc2ncc(C#C[C@@H](C)O)cc2C1=O	32.2	-3.9	8.8	nt	nt	nt	nt
O=C(C[C@@H]1CC[C@@H]2[C@H](COC[C@H](O)CN2C(=O)Nc2ccc(Cl)cc2)O1)NC1Cc2ccccc2C1	8.9	72.1	nt	nt	nt	nt	nt
N#C[C@H]1[C@H](c2ccc(C#CC3(O)CCCC3)cc2)[C@H](CO)N1C(=O)C1CCC1	-44.7	3.9	100.3*	106.8*	66.1	15.3	64.1*
C[C@H](CO)N1C[C@H](C)[C@@H](CN(C)C(=O)NC2CCCCC2)Oc2cc(C#Cc3ccc(F)cc3)ccc2S1(=O)=O	-34.3	9.2	86.7	nt	nt	nt	nt
COc1ccc2c3c([nH]c2c1)[C@@H](CO)N(Cc1cccc(F)c1)CC31CN(Cc2ccccn2)C1	?	-0.3	nt	nt	nt	nt	nt
CNC(=O)C[C@@H]1CC[C@H]2[C@@H](COc3ccc(NC(=O)c4cccs4)cc3C(=O)N2C)O1	3.6	-0.5	21.2	nt	nt	nt	nt
O=C(Nc1cccc(Cl)c1)N[C@@H]1CC[C@H](CCNC(=O)C2CCOCC2)O[C@@H]1CO	8.0	2.0	16.7	nt	nt	nt	nt
C[C@H]1CN([C@@H](C)CO)S(=O)(=O)c2ccc(Br)cc2O[C@@H]1CN(C)C(=O)C1CCCCC1	-50.6	11.8	102.6*	31.5	-14.5	-12.2	41.7*
C[C@@H]1CN([C@@H](C)CO)C(=O)c2cc(C#CC3CCCCC3)cnc2O[C@H]1CN(C)S(=O)(=O)c1cccc(F)c1	-31.6	2.6	nt	nt	nt	nt	nt
O=C(NC1CCCC1)N1CCCCN2[C@H](CO)[C@H](c3ccc(-c4ccccc4)cc3)[C@H]2C1	-19.7	2.8	104.0*	84.4	86.2	2.5	103.6*
CC(C)NC(=O)N1CCCCN2[C@H](CO)[C@H](c3ccc(C#C[C@@H](C)O)cc3)[C@@H]2C1	-0.7	0.4	68.1	nt	nt	nt	nt
C[C@H]1CN([C@@H](C)CO)C(=O)Cc2cc(NS(=O)(=O)c3ccc(F)cc3)ccc2O[C@@H]1CN(C)S(C)(=O)=O	6.6	-0.5	23.1	nt	nt	nt	nt
C[C@@H]1CN([C@@H](C)CO)C(=O)c2cc(C#CC3CCCC3)cnc2O[C@@H]1CN(C)C(=O)Nc1ccccc1	-9.5	12.0	63.2	nt	nt	nt	nt
COc1cccc(S(=O)(=O)N2CCCCN3[C@H](CO)[C@@H](c4ccc(C#CC(C)C)cc4)[C@@H]3C2)c1	-50.9	6.4	?	99.2*	82.8	7.5	54.8*
COc1ccccc1NC(=O)N1CCCCN2[C@H](CO)[C@@H](c3ccc(-c4ccccc4)cc3)[C@@H]2C1	-54.6	30.2	106.8*	107.7*	115.9*	23.9	104.9*
C[C@@H]1CN([C@@H](C)CO)C(=O)Cc2cc(NC(=O)Nc3ccc(F)cc3)ccc2O[C@H]1CN(C)S(=O)(=O)c1ccccc1	-8.8	-1.4	-3.0	nt	nt	nt	nt
C[C@@H]1CN([C@H](C)CO)C(=O)c2cccc(NC(=O)c3cnccn3)c2O[C@@H]1CN(C)Cc1ccc(C(=O)O)cc1	4.4	0.9	-11.9	nt	nt	nt	nt
C[C@H](CO)N1C[C@H](C)[C@@H](CN(C)Cc2ccncc2)Oc2ncc(C#Cc3ccccn3)cc2C1=O	-2.6	-0.5	?	108.0*	46.8	-14.5	6.9
CO[C@H](CN(C)S(=O)(=O)c1ccc(Cl)cc1)[C@H](C)CN(C(=O)Nc1ccccc1F)[C@@H](C)CO	-27.2	nt	20.2	nt	nt	nt	nt
C[C@H](CO)N1C[C@H](C)[C@H](CN(C)C(=O)c2ccccn2)Oc2ncc(-c3ccccc3)cc2C1=O	-12.8	nt	59.5	nt	nt	nt	nt
C[C@H]1CN([C@@H](C)CO)C(=O)c2cccc(NC(=O)c3ccncc3)c2O[C@@H]1CN(C)C(=O)Nc1ccc(F)cc1	26.7	1.2	39.6	nt	nt	nt	nt
Cc1ccc(S(=O)(=O)N[C@@H]2CC[C@@H](CCn3cc(C(C)C)nn3)O[C@@H]2CO)cc1	-6.2	-5.0	45.9	nt	nt	nt	nt
Cc1ccc(-c2ccc3c(c2)O[C@H](CN(C)C(=O)C2CCCCC2)[C@@H](C)CN([C@H](C)CO)S3(=O)=O)cc1	-18.0	nt	112.4*	107.7*	102.6*	-15.5	93.8*
O=C(NC1CCCC1)N1CCCCN2[C@H](C1)[C@@H](c1ccc(/C=C/c3ccccc3)cc1)[C@@H]2CO	0.9	2.2	75.1	nt	nt	nt	nt
SMILES	Pf Dd2 growth	C diff HTS	T cruzi growth-1	T cruzi growth-2	T cruzi growth-3	NIH3T3 tox	NIH3T3 tox 2
C[C@H](CO)N1C[C@H](C)[C@@H](CN(C)Cc2ccc3c(c2)OCO3)Oc2ccc(NS(=O)(=O)c3cn(C)cn3)cc2CC1=O	6.2	9.0	-5.7	nt	nt	nt	nt
C[C@@H]1CN([C@@H](C)CO)C(=O)c2cc(-c3ccc(F)cc3)cnc2O[C@H]1CN(C)C(=O)C1CCC1	5.2	-0.8	nt	nt	nt	nt	nt
CO[C@H](CN(C)S(=O)(=O)c1cccc(Cl)c1)[C@@H](C)CN([C@@H](C)CO)S(=O)(=O)c1cccc(Cl)c1	-30.0	nt	108.6*	83.3	19.3	41.9*	38.8*
C[C@H]1CN([C@@H](C)CO)S(=O)(=O)c2ccc(C#Cc3ccc(F)cc3)cc2O[C@H]1CN(C)S(=O)(=O)c1ccc(F)cc1	-21.5	3.6	107.4*	105.2*	?	7.6	0.5
COc1ccc(C#Cc2ccc([C@H]3[C@@H](CO)N4CCCCN(Cc5ccncc5)C[C@@H]34)cc2)cc1	-53.0	-3.9	65.8	nt	nt	nt	nt
C[C@@H]1CN([C@@H](C)CO)S(=O)(=O)c2ccc(C#Cc3ccc(F)cc3)cc2O[C@H]1CN(C)C	3.0	-1.7	-45.7	nt	nt	nt	nt
Cc1noc(C)c1S(=O)(=O)N(C)C[C@H]1OCCCC[C@H](C)Oc2ccc(NC(=O)Nc3ccccc3)cc2C(=O)N([C@@H](C)CO)C[C@@H]1C	?	5.0	nt	nt	nt	nt	nt
Cc1cccc(S(=O)(=O)N2CCCCN3[C@H](CO)[C@H](c4ccc(C#CC(C)C)cc4)[C@H]3C2)c1	-72.7	-2.2	69.0	nt	nt	nt	nt
C[C@@H]1CN([C@@H](C)CO)S(=O)(=O)c2ccc(C3=CCCCC3)cc2O[C@H]1CN(C)CC1CCCC1	-36.8	5.0	123.3*	102.4*	72.6	120.2*	105.5*
C[C@H]1CN([C@@H](C)CO)C(=O)c2cccc(NC(=O)c3ccc(-c4nccs4)cc3)c2O[C@H]1CN(C)Cc1ccc(-c2ccccc2)cc1	-53.6	32.3	33.6	nt	nt	nt	nt
C[C@H]1CN([C@@H](C)CO)C(=O)c2cccc(NC(=O)C3CCCCC3)c2O[C@@H]1CN(C)Cc1ccc(Cl)c(Cl)c1	-79.0	nt	102.0	nt	nt	nt	nt
COc1cccc(C#Cc2cnc3c(c2)C(=O)N([C@@H](C)CO)C[C@H](C)[C@@H](CN(C)C(=O)C2CCCCC2)O3)c1	-86.4*	23.8	117.0*	107.3*	62.9	-11.4	28.9
C[C@@H]1CN([C@H](C)CO)S(=O)(=O)c2ccc(C3=CCCCC3)cc2O[C@@H]1CN(C)Cc1cccnc1	-9.7	-9.3	nt	nt	nt	nt	nt

Source: PubChem (Broad Institute)
